From PubChem BioAssay (NCATS)
“And” between values parts separate entries of the source, which are not always exact repeats. Equal values may be shown once. Unmarked numbers belong to inactive results. Records with an inconclusive call do not appear. The source made the active and inactive calls. Unless noted, the call rests on the fitted dose curve; in most records, active means well fitted curve in the direction sought with a large enough effect; inconclusive means small, poorly fitted or top-dose-only effect, or another doubt; inactive means no such curve, though single readings can be large; an effect the other way counts as inactive or inconclusive.

Columns and labels:
[1] = biological target: Cytochrome P450 3A4 (Homo sapiens) (UniProt P08684); assay: qHTS Assay for Activators of Cytochrome P450 3A4 (AID 885); conditions: recombinant CYP3A4, Luciferin-PPXE luminescence, 60 min; series mostly up to 57.1 µM; further: nearly all actives have a fitted effect of over 65% in size
Sequence of Cytochrome P450 3A4 (Homo sapiens) (P08684 whole entry, looked up): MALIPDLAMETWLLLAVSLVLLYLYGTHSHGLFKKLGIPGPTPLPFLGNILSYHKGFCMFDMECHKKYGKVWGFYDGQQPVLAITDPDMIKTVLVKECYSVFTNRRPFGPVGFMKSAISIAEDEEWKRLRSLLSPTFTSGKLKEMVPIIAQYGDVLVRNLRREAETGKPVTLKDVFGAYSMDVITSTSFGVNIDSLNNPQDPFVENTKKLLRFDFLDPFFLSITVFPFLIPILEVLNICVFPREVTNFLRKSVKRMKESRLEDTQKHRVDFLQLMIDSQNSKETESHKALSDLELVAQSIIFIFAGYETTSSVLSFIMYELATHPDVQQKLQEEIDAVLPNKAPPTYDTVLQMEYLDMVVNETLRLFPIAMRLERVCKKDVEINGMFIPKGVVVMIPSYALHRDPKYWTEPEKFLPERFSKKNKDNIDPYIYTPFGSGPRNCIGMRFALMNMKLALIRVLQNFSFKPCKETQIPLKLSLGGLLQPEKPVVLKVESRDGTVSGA
Method in brief: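 Signal was normalized against complete inhibition by 57 uM ketoconazole. The reaction used 20nM CYP3A4 with 25uM Luciferin-PPXE, 10-min compound preincubation and a 60-min NADPH-supported step at RT.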

[2] = NCATS anti-infectives library activity on the primary C. elegans qHTS viability assay (AID 1745855; calls by dose curve); conditions: C. elegans worm area imaging, day 7; series mostly up to 41.8 µM
Method in brief: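 Viability is taken from GFP fluorescence of PE254-GFP-FLuc C. elegans imaged by laser cytometry over 7 days. Ten L1 worms per well grow at 21 °C on TOP10 E. coli capsules with titrated compound; levamisole marks toxicity.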

[3] = Cell Viability - BJ (AID 421; calls by dose curve;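 further: potency means the concentration at half of the fitted maximal effect; cells exposed to compound for 40 hours at 37 °C before readout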); conditions: BJ fibroblast viability, qHTS
Method in brief: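 Cytotoxicity as drop in intracellular ATP (CellTiter-Glo, 20 min RT) after 40 hr compound exposure of BJ fibroblasts at 37 °C. Titrations scaled between DMSO and 100 uM tamoxifen, Hill-fitted for AC50.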

[4] = Cell Viability - Jurkat (AID 426;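 active means dose-dependent loss of cell ATP signal giving a full or clear fitted curve, ranked by lower potency value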; further: potency means the concentration at half of the fitted maximal effect); conditions: qHTS
Method in brief: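 Jurkat (clone E6-1, human T-cell leukemia) cells, 5000/well in complete medium, were exposed to compound for 40 hr at 37 °C. Viability was read as intracellular ATP by CellTiter-Glo luminescence; AC50 came from Hill fits of concentration-response data.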

[5] = Cell Viability - Hek293 (AID 427;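 active means compounds whose dose-response curve shows a full or clear partial loss of cell viability, called from curve shape rather than a numeric limit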;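 further: potency means the concentration at half of the fitted maximal effect; cells exposed to compound for 40 hours at 37 °C before reading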); conditions: qHTS
Method in brief: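 Luminescent ATP content (CellTiter-Glo, 20 min at room temperature) was measured after a 40 hr, 37 °C compound exposure of HEK293 cells. AC50 values came from Hill-equation fits of qHTS concentration-response data normalized to DMSO and 100 uM tamoxifen.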

[6] = Cell Viability - HepG2 (AID 433; calls by dose curve;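 further: potency means the concentration at half of the fitted maximal effect; potency for ATP loss meaning cytotoxicity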); conditions: qHTS
Method in brief: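 HepG2 cells, 1500 per well, treated 40 hr at 37 °C in complete medium; viability from intracellular ATP by CellTiter-Glo luminescence. Normalized to DMSO and 100 uM tamoxifen; AC50 from Hill fit of qHTS concentration-response.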

[7] = Cell Viability - MRC5 (AID 434; calls by dose curve;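 further: potency means the concentration at half of the fitted maximal effect; potency reflects cytotoxicity seen as loss of intracellular ATP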); conditions: MRC5 lung fibroblast viability, qHTS
Method in brief: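 qHTS cytotoxicity in human lung fibroblast MRC5 cells; 40 hr treatment, 37 °C; cellular ATP by luciferase luminescence; DMSO = 0%, 100 uM tamoxifen = 100% inhibition; Hill-fit AC50.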

[8] = Cell Viability - SK-N-SH (AID 435; calls by dose curve;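 further: potency means the concentration at half of the fitted maximal effect; compound exposure lasted 40 h at 37 °C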); conditions: SK-N-SH neuroblastoma cell viability qHTS
Method in brief: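 SK-N-SH neuroblastoma cells (1500/well) treated 40 h at 37 °C in complete medium; viability read as cellular ATP by CellTiter-Glo luminescence. Normalized to DMSO and 100 uM tamoxifen; AC50 from Hill fits of qHTS concentration-response.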

[9] = qHTS assay for small molecule activators of the p53 signaling pathway (AID 651743; active means well fitted activation curve with a large enough effect in the signal ratio, not every such curve was filed as active; the % refers to the signal ratio; further: % of control where 0% means no effect); conditions: HCT-116 p53RE-bla, beta-lactamase FRET ratio, 16 h; active compounds read high
Method in brief: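 Screen for p53 pathway agonists uses stably transfected p53RE-bla HCT-116 cells, 4,000 per well, treated 16 h at 37 C with compounds in DMSO.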

[10] = qHTS assay for small molecule disruptors of the mitochondrial membrane potential - 1 hr assay (AID 651754; calls by dose curve; further: potency means the concentration at half of the fitted maximal effect; nearly all actives have a fitted effect of over 35% in size)
Method in brief: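 HepG2 cells, attached overnight at 37C, were exposed to compound or DMSO vehicle for 1 hr at 37C, 5% CO2, then stained with Mito-MPS dye for 30 min. Red aggregate versus green monomer fluorescence reports membrane potential.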

[11] = qHTS assay for small molecule disruptors of the mitochondrial membrane potential - 5 hr assay (AID 651755; calls by dose curve; further: potency means the concentration at half of the fitted maximal effect; nearly all actives have a fitted effect of over 40% in size); conditions: JC-1-type ratio dye
Method in brief: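 HepG2, 2,000 cells/well, overnight attach; cpd or DMSO 5 hr, 37C/5% CO2; Mito-MPS 30 min 37C; fluor 490/535 + 540/590 nm.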

[12] = qHTS assay for environmental chemicals that activate the Aryl hydrocarbon Receptor (AhR) signaling pathway (AID 651777); conditions: 1A2-DRE human hepatoma cells, luciferase, 24 h; active compounds read high; further: % of control where 0% means no effect; nearly all actives have a fitted effect of over 15% in size
Method in brief: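 Following a 24 hr incubation with test chemicals at 37 C and 5% CO2, 1A2-DRE human hepatoma cells received One-Glo reagent; after 30 min at room temperature, luciferase output reflected CYP1A2 induction via AhR.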

[13] = qHTS assay for small molecule agonists of the antioxidant response element (ARE) signaling pathway measured by Nrf2-dependant transcriptional activity - cell viability counter screen (AID 720653; active means well fitted curve in the direction sought with a large enough effect in the repeat runs; an effect the other way counts as inactive or inconclusive; further: on the % scale 0 is the no-effect control and ±100 the full control effect); conditions: ARE-bla HepG2 viability, CellTiter-Glo ATP luminescence, 16 h; max response: active compounds read low
Method in brief: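 Cytotoxicity counter screen: intracellular ATP quantified by CellTiter-Glo luminescence in the same ARE-bla HepG2 plates, after 16 h compound exposure and a 2 h beta-lactamase substrate step.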

[14] = qHTS assay for cell viability of HEK293 cells (AID 743288); conditions: ATP luminescence (CellTiter-Glo), 18 h; max response: active compounds read low; further: on the % scale 0 is the no-effect control and ±100 the full control effect; nearly all actives have a fitted effect of over 50% in size
Method in brief: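 Parental HEK293 cells, 2,000 per well, preincubated at least 5 h at 37 C, then exposed to compounds in DMSO for 18 h at 37 C. Viability by CellTiter-Glo ATP luminescence after 30 min at room temperature.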

[15] = tested on: CP203; assay: qHTS profiling for inhibitors of Plasmodium falciparum proliferation (AID 504749); further: potency means the concentration at half of the fitted maximal effect; nearly all actives have a fitted effect of over 60% in size; conditions: P. falciparum in erythrocytes, SYBR Green DNA, 72 h; series mostly up to 28.7 µM
Method in brief: (§1)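 Three-day growth assay of blood-stage parasites in erythrocytes (0.3% parasitemia, 2.5% hematocrit) at 37 C, 5% CO2, quantified by SYBR Green DNA staining after overnight detergent lysis.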

[16] = tested on: CP291; assay: as above; conditions: P. falciparum in erythrocytes, SYBR Green DNA, 72 h; series mostly up to 28.7 µM
Method in brief: as §1

[17] = tested on: DFO2036; assay: as above; conditions: P. falciparum in erythrocytes, SYBR Green DNA, 72 h; series mostly up to 28.7 µM
Method in brief: as §1

[18] = tested on: DIV14; assay: as above; conditions: P. falciparum in erythrocytes, SYBR Green DNA, 72 h; series mostly up to 28.7 µM
Method in brief: as §1

[19] = tested on: DIV17; assay: as above; conditions: P. falciparum in erythrocytes, SYBR Green DNA, 72 h; series mostly up to 28.7 µM
Method in brief: as §1

[20] = tested on: GB4; assay: as above; conditions: P. falciparum in erythrocytes, SYBR Green DNA, 72 h; series mostly up to 28.7 µM
Method in brief: as §1

Oc1ccc(Nc2nc(-c3ccc(Cl)cc3)cs2)cc1
Potency [1]: inactive

N#C[C@@H]1C[C@@H]2C[C@@H]2N1C(=O)[C@@H](N)C12CC3CC(CC(O)(C3)C1)C2
Potency [2]: inactive

Nc1ccc(N)c([N+](=O)[O-])c1
Potency [3]: > 92 µM | Potency [4]: > 92 µM | Potency [5]: > 92 µM | Potency [6]: > 92 µM | Potency [7]: > 92 µM | Potency [8]: > 92 µM | activation [9]: -0.975% and -0.0594% | Potency [10]: 29.8 µM (active) | Potency [11]: 29.8 µM (active) | activation [12]: 3.75% | max response [13]: -19.5% and -28.1% | max response [14]: -1.33% and -23.7%

O=C(CC1NCCC[C@H]1O)Cn1cnc2cc(Br)c(Cl)cc2c1=O (stereo not given in full)
Potency [15]: 3.38 µM (active) | Potency [16]: 2.69 µM (active) | Potency [17]: 2.82 µM (active) | Potency [18]: 3.01 µM (active) | Potency [19]: 3.38 µM (active) | Potency [20]: 1.9 µM (active)
